Caspase-7 inhib: allosteric or competitive inhibitors of human caspase-7; P55210; recombinant caspase-7, Ac-DEVD-AFC fluorescence rate; Potency, µM (doses to about 57.5 µM), without a hit: top-dose activity change, negative = inhibition, hits mostly inhibitors; actives 0.02% (n = 75,000); active = well fitted inhibition curve with a large enough effect in the main read-out, with a control signal flat, not every such curve was filed as active; inconclusive = small, poorly fitted or top-dose-only effect, or a change in a side signal; also: potency is read from the fitted curve at half-maximal effect; % of control where 0% means no effect
Caspase-1 inhib: caspase-1 (human) inhibition, allosteric or competitive; P29466; Caspase-1 enzyme, Ac-WEHD-AFC fluorogenic rate; Potency, µM (doses to about 57.5 µM), for inactives: top-dose activity change, negative = inhibition, most hits filed as inhibitors; actives 0.03% (n = 75,000); AID 900;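 also: potency is read from the fitted curve at half-maximal effect; plate controls were vehicle for no effect and no substrate for full effect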
TSHR agonist: activates the human thyroid stimulating hormone receptor | P16473 | HEK293-CNG-TSHR cells (CNG channel as cAMP sensor), membrane potential dye, cAMP | Potency, µM (titrated, usually from 57.1 µM), without a hit: at the top dose activation, usual class: activators | actives 0.48% (n = 73,000) | AID 926; active = well fitted activation curve with a large enough effect in the main read-out, with a control signal flat, not every such curve was filed as active; inconclusive = small, poorly fitted or top-dose-only effect, or a change in a side signal; inactive = no such curve, though single readings can be large or run the other way; % of control where 0% means no effect;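 also: the control signal comes from parental cells without the receptor; potency is read from the fitted curve at half-maximal effect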
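HEK 293 cells stably expressing TSHR and a modified CNG channel, with CNG-only parental cells as counterscreen, were preloaded 60 min at room temperature with membrane potential dye containing 100 uM RO 20-1724. Compound exposure was 30 min, and depolarization was read as fluorescence at 590 nm.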
USP2a inh: USP2a (human) protease inhibition. USP2a enzymatic assay, qHTS inhibition. Potency, µM (series often up to 38.3 µM), for inactives: top-dose activity change, negative = inhibition, usual class: inhibitors. O75604. actives 0.1% (n = 60,000); also: potency is read from the fitted curve at half-maximal effect; nearly all actives have a fitted effect of over 60% in size
Target sequence (O75604 whole entry, looked up): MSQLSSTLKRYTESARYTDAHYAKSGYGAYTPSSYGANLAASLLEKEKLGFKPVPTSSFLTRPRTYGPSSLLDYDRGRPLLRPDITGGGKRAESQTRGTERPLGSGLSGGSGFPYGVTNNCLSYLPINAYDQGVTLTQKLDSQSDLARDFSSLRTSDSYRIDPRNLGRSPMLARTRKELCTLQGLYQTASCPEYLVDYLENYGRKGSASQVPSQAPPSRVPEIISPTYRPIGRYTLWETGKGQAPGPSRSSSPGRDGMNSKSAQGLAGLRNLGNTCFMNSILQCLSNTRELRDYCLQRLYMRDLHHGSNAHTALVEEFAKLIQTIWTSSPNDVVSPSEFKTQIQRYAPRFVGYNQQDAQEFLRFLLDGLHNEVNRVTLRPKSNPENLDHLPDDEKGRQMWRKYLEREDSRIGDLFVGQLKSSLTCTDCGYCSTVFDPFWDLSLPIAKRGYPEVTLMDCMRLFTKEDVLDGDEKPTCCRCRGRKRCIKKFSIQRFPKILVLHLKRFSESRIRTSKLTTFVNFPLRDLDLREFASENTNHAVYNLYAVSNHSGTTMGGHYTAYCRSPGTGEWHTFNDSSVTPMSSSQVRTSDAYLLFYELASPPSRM
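USP2 core (20 nM final) was preincubated with compound for 30 min at RT in 20 mM Tris-HCl pH 8.0, 2 mM CaCl2, 2 mM beta-mercaptoethanol; Ub-PLA2 (20 nM) plus NBD C6-HPC (20 uM) then added, fluorescence read after 2.5 h.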
CRE Fsk mod: modulators of forskolin-stimulated CRE signaling in CHO cells. AID 662. CHO CRE-bla reporter (cAMP response element driving beta-lactamase), forskolin EC10, beta-lactamase ratio. Potency, µM (top dose mostly 38.2 µM), inactives show at the top dose activity change, negative = inhibition, hits mostly activators. actives 2.5% (n = 71,000); active = well fitted activation curve with a large enough effect in the signal ratio, with a control signal flat, not every such curve was filed as active; inconclusive = small, poorly fitted or top-dose-only effect, or effect the other way, or a change in a side signal; the % refers to the signal ratio; also: potency is read from the fitted curve at half-maximal effect; % of control where 0% means no effect
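Modulation of forskolin-driven signalling is measured in CHO cells carrying a CRE-controlled beta-lactamase reporter. Cells are stimulated with EC10 NKH 477 in the presence of titrated compound for 3 h at 37 °C, then loaded with CCF4 for 2 h at room temperature.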
HEK293 cAMP ctrl: raises cAMP in parental HEK293 cells, TSHR agonist counter-screen; Potency, µM (titrated, usually from 57.1 µM), without a hit: top-dose activation, most hits filed as activators; actives 2.5% (n = 73,000); parental HEK293 CNG cAMP sensor, membrane potential fluorescence; AID 938; also: potency is read from the fitted curve at half-maximal effect; % of control where 0% means no effect; nearly all actives have a fitted effect of over 55% in size
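Parental HEK 293 cells stably expressing a cAMP-gated CNG channel were loaded with membrane potential dye containing 100 uM RO 20-1724 for 60 min. Compound added for 30 min; depolarization read as fluorescence intensity at 590 nm.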
CHO tox 24h: cytotoxicity in CRE-bla CHO cells at 24 h; shares compounds with CRE Fsk mod; CRE-bla CHO viability, ATP luminescence, 24 h; activity, negative = viability loss, % at 46.1 µM; 120 tested, under 10 active; AID 905
CHO tox 40h: reduces CRE-bla CHO cell viability after 40 hours; shares compounds with CRE Fsk mod; Potency, µM, for inactives: max response, actives largely listed as inhibitors; CRE-bla CHO viability, ATP luminescence, 40 h; AID 906; 120 tested, under 10 active
CRE-luc potent: boosts CRE luciferase signal in HEK293 cells | HEK293 CRE-luc2P, NKH477 EC10 potentiation, luminescence, 4 h | shares compounds with CRE Fsk mod | Potency, µM (doses to about 38.3 µM), without a hit: at the top dose activity, positive = activation, usual class: activators | AID 907 | actives 80% (n = 120)
parental cAMP: counter-screen for TSH receptor agonists: cAMP in parental HEK293 cells. shares compounds with TSHR agonist. parental HEK293 CNG biosensor, cAMP membrane potential fluorescence. activity change, negative = inhibition, % at 32.9 µM. 150 tested, under 10 active. AID 953
* hit, by the source's call; ? = inconclusive; . = not tested or not shown; [ ] = dose if it differs, or a comment. Rows were chosen to be rich in hits. Some 5% of all compounds tested hit in one or more screens of this group. Unless noted, calls follow the shape of the dose curve; as a rule, active = well fitted curve in the direction sought with a large enough effect; inconclusive = small, poorly fitted or top-dose-only effect, or another doubt; inactive = no such curve, though single readings can be large; an effect the other way counts as inactive or inconclusive.

SMILES | Caspase-7 inhib | Caspase-1 inhib | TSHR agonist | USP2a inh | CRE Fsk mod | HEK293 cAMP ctrl | parental cAMP | others
O=C1CC(c2ccco2)CC2=C1C(c1ccccc1)n1nc(C(F)(F)F)nc1N2 (stereo unspecified) | -18% | -7% | 0.63µM* | 23% | 14% | 10% | -7
COC(=O)c1cc2sc(Cl)cc2n1CC(=O)N1CCCc2ccccc21 | -4% | 0% | ? | 38% | -5% | ? | .
CCOc1ccc(-c2nnc3ccc(SCc4ccc(C(=O)OC)o4)nn23)cc1 | 0% | 0% | 7%[11.4 µM] | 39% | 2µM* | 28% | . | CHO tox 24h=-22;CHO tox 40h=?;CRE-luc potent=2.2µM*
Cc1cccc(CNc2ncnc3ccc(-c4ccccc4C#N)cc23)c1 | -2% | -4% | ? | -5% | ? | 25µM* | .
Cc1onc(-c2ccccc2Cl)c1C(=O)Nc1ccc(-n2nncc2-c2ccco2)cc1 | 0% | -2% | 6.3µM* | 50% | 5% | -6% | -3
COCCCn1c2nc3ccccc3nc2c2c(=O)n(Cc3ccc(Cl)cc3)cnc21 | -3% | 2% | 11% | 24% | ? | 17% | .
C=CCn1c(NCc2ccc3c(c2)OCO3)nc2ccccc21 | 1% | -2% | 2% | 1% | -2% | 16% | 13[25.6 µM]
Cc1oc(-c2cccc(Cl)c2)nc1CN1CCCC(C(=O)NC(C)c2ccc3c(c2)OCCO3)C1 (stereo unspecified) | -5% | -6% | 5% | . | ? | 9% | 9[25.6 µM]
CCSc1nc2c([nH]c3ccccc32)c(=O)n1C | 1% | -4% | 4% | . | 4% | 2% | .
C[C@H](OP(=O)(O)O)[C@H](N)C(=O)O | 1%[11.5 µM] | -1%[11.5 µM] | 0%[11.4 µM] | . | -5%[7.6 µM] | 4%[11.4 µM] | .
CNC(=O)CSc1nc2c(c(=O)n(C)c(=O)n2C)n1Cc1ccc(C)cc1 | 2%[0.00368 µM] | 0% | 7% | -8% | 7% | 6% | .
CCCc1nc2oc3c(NCc4ccccn4)ncnc3c2c2c1COC(C)(C)C2 | -1% | -1% | . | 13% | 0.79µM* | 25% | . | CHO tox 24h=-10;CHO tox 40h=-16%;CRE-luc potent=0.4µM*
COc1ccc(-c2cc3nc(C)cc(NCCO)n3n2)cc1 | -2% | -4% | -2% | 2% | ? | 11% | .
COC(=O)c1ccc(NC(=O)CCn2c(=O)oc3ccccc32)cc1 | -2% | -2% | -1% | 14% | -11% | 3% | .
COC(=O)N1CCC2(CCCN(C(=O)Nc3cccc(C#N)c3)C2)CC1 | 1% | -5% | 2% | 2% | 3% | 13% | .
COc1cc2c(N3CCOCC3)cc(O)c(CC(=O)Nc3ccccc3)c2cc1OC | 0% | 0% | 32µM* | 0% | -5% | 25% | -11
COc1cc(/C=C/C(=O)c2cccs2)cc(OC)c1OC | ? | -14% | . | . | . | . | .
Cc1cccc(NC(=O)CSc2nnc(-c3ccccc3)n2N)c1C | 0% | 3% | 3%[11.4 µM] | 11% | -22% | -13% | -2[25.6 µM]
Cc1cc2n(n1)C(c1ccccc1)Nc1ccccc1-2 (stereo unspecified) | -1% | 1% | 3%[11.4 µM] | 0% | 21% | 2% | .
COC(=O)c1cc(C(=O)OC)cc(N2C(=O)CC(Sc3nc(C)cc(C)n3)C2=O)c1 (stereo unspecified) | 0% | 0% | 25µM* | 23% | 10% | 0% | -8
O=C(O)CSc1nnc(-c2ccco2)o1 | 2% | 0% | 2% | -9% | -5% | 8% | .
COc1ccc(C(=O)N(Cc2ccco2)Cc2cccs2)c(O)c1 | -1% | 2% | 2.5µM* | 10% | -20% | 24% | -7
CCCS(=O)(=O)N1CCN(C(=O)c2ccc(-c3ccccc3)cc2)CC1 | 0% | 0% | . | 16%[7.66 µM] | -28%[7.6 µM] | 17%[11.4 µM] | 17
CSc1nc(NC(C)(C)C)nc(Oc2ccc(=O)[nH]n2)n1 | 0% | 1% | 25µM* | 2% | 7% | 0% | -3
COC(=O)[C@@]1(Cc2ccc(OC)cc2)[C@H]2c3cc(C(=O)N4CCCC4)n(Cc4ccc(S(C)(=O)=O)cc4)c3C[C@H]2CN1C(=O)c1ccccc1 | -6% | -6% | ? | . | -16% | 20µM* | .
SMILES | Caspase-7 inhib | Caspase-1 inhib | TSHR agonist | USP2a inh | CRE Fsk mod | HEK293 cAMP ctrl | parental cAMP | others
O=C(c1cc(-c2ccccc2O)on1)N1CCc2ccccc2C1 | -8% | -3% | -12% | . | 2% | 7% | .
COC(=O)[C@@]1(Cc2ccc(F)cc2)[C@H]2c3cc(C(=O)N(C)C)n(Cc4ccc(O)c(OC)c4)c3C[C@H]2CN1C(=O)c1ccccc1 | -10% | -6% | ? | . | ? | ? | .
Cc1ccc(-c2nn(C)c(=O)c3ccccc23)cc1CO | 1% | 0% | -19% | 6% | ? | 2% | .
COCCNC(=O)c1ccc(-n2c(=O)c(=O)[nH]c3ccccc32)cc1 | -1% | -1% | 0% | . | . | 9% | .
Cn1c2ccccc2c2ncn(CCC3=CCCCC3)c(=O)c21 | -3% | -5% | ? | 0% | ? | ? | .
O=C(C1COc2ccccc2O1)N1CCCC1 (stereo unspecified) | 2% | 0% | -1% | 0% | -3% | -2% | -2[25.6 µM]
Cc1ccc(C)c2[nH]c(=O)c(CN(CCN3CCOCC3)Cc3nnnn3CC3CCCO3)cc12 (stereo unspecified) | -1% | -2% | ? | 3% | -1% | ? | .
O=C(CN1CCN(C2CCCCC2)CC1)c1ccc2cc[nH]c2c1 | -8% | -9% | 8% | . | -13% | 8% | .
COC(=O)[C@@]1(Cc2ccc(F)cc2)[C@H]2c3cc(C(=O)N(C)C)n(CCO)c3C[C@H]2CN1C(=O)c1ccccc1 | 2% | 0% | -4% | . | -20% | 11% | .

High-throughput results: PubChem BioAssay, National Center for Advancing Translational Sciences (NCATS)
